Screens (PubChem BioAssay)
This is a sample that favours compounds with a hit; in the whole collection about 3.6% have one here.
IL1B cytotox: cytotoxicity in IL-1B stimulated HUVEC, primary screen, cytotoxicity control for IL-1B NFkB translocation project, imaging, Hoechst nuclear count, IL-1B stimulus; HUVEC cell count loss; cell count reduction, % at 2 µM; 94,000 tested, 0.41% active;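 active = cell count reduction more than 3 SD above the screen-wide mean, cut at about 70% in these data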;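 note: normalized per plate to untreated control cells as the no-loss baseline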
NFkB transloc pot: enhancers of NFkB p65 translocation in HUVEC – imaging, IL-1B stimulus, high-content imaging, primary screen; HUVEC IL-1B NFkB p65 nuclear translocation imaging; activation, % at 2 µM; 94,000 tested, 0.3% active; AID 819, 2007;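 active = activation above 40%, about the mean plus 3 SD, also judged a hit on visual image review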;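 note: percent activation is computed from the nuclear over cytoplasmic p65 intensity ratio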
ERa SRC1 pot: enhancers of ERα–SRC-1 coactivator binding, primary screen, biochemical, TR-FRET, ERα LBD, low estradiol. Estrogen receptor (Homo sapiens), P03372. TR-FRET ERalpha-LBD/SRC-Cy5 coactivator binding, 2 h; 100 = basal binding, no effect. coactivator binding (% of control), % at 25.6 µM. 86,000 tested, 1.3% active; in the data active = activity above about 200%;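 note: binding measured in presence of low estradiol as agonist stimulus; 0% = peptide alone without receptor and 100% = receptor with peptide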
IL1B NFkB inh: inhibitors of IL-1B driven NFkB p65 nuclear import, primary screen, imaging, HUVEC, IL-1B stimulus, high-content imaging. HUVEC IL-1B NFkB p65 nuclear translocation imaging. 94,000 tested, 0.43% active. inhibition, % at 2 µM;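 active = inhibition above about 30% together with a positive call from visual inspection of the well image, limit read from the data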;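 note: nuclear over cytoplasmic p65 intensity ratio measured by imaging; 0% = IL-1B stimulated DMSO wells and 100% = unstimulated DMSO wells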
ERb SRC1 inh: inhibitors of ERβ-SRC1 coactivator interaction, primary screen, biochemical, TR-FRET, ERβ LBD, SRC-1 peptide | TR-FRET ER-beta LBD / SRC1-Cy5 peptide binding; receptor agonist-loaded with 1 µM estradiol | inhibition, % at 25.6 µM | AID 633, 2007 | Estrogen receptor beta (Homo sapiens), Q92731 | 86,000 tested, 1.3% active;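 active = compounds whose percent inhibition of the receptor-coactivator binding signal exceeds about 50% in the single-dose screen, limit read from the data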;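 note: 0% = receptor plus peptide wells without compound and 100% = peptide-only wells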
Target sequence (Q92731 whole entry, looked up, the tested form may be a part): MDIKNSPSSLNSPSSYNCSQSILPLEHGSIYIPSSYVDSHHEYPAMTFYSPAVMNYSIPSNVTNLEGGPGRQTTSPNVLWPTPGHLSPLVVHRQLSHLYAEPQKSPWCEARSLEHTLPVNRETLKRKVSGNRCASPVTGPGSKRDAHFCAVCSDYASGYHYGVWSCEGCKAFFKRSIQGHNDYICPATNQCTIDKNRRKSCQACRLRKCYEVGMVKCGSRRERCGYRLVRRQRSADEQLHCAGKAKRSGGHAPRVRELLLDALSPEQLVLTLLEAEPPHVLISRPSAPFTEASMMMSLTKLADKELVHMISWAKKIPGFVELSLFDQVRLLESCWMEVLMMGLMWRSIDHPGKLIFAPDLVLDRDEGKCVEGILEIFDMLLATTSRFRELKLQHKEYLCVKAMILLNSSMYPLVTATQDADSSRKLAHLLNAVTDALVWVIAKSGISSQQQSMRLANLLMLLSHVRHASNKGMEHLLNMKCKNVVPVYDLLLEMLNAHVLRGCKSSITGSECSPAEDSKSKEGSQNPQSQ
ERa SRC1 inh: ERα–SRC-1 coactivator interaction inhibitors, primary screen, biochemical, TR-FRET, ERα LBD, estradiol-bound; Estrogen receptor (Homo sapiens), P03372; TR-FRET ER-alpha LBD / SRC-1 peptide; inhibition, % at 25.6 µM; 86,000 tested, 1.7% active; AID 629, 2007; in the data active = inhibition above about 50%;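 note: 0% = receptor plus peptide control and 100% = peptide only without receptor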
* marks the source's active call; other numbers are inactive results; · = no result shown; [ ] = dose if it differs, or a comment.

SMILES	IL1B cytotox	NFkB transloc pot	ERa SRC1 pot	IL1B NFkB inh	ERb SRC1 inh	ERa SRC1 inh
COc1cccc(CNC(=O)C2CCN(Cc3cnn(-c4ccccc4)c3-n3cccc3)CC2)c1	-7	63*	85	-63	8	-2
CCCNS(=O)(=O)c1ccc(CCC(=O)N2CCC(C)CC2)cc1	-13	-1	87	1	0	1
COc1ccccc1-c1cc(C(=O)N/N=C/C=C/c2ccccc2[N+](=O)[O-])c2ccccc2n1	-2	42*	·	-42	·	·
CC(=O)Nc1ccccc1-c1nc2ccc(C(=O)N3CCN(c4cc(C)ccc4C)CC3)cc2[nH]c1=O	-2	-9	126	9	2	-6
CCCCSc1nc2c(cnn2-c2ccc(C)c(C)c2)c(=O)[nH]1	18	-7	168	7	22	-2
CN(C/C(O)=C(\C#N)c1ccccc1)C1CCCCC1	-2	126*	114	-126	5	6
CCC(=O)Nc1nnc(SCC(=O)c2ccc3c(c2)Cc2ccccc2-3)s1	-25	5	·	-5	·	·
COc1cc(C(=O)NCc2nnc(SCC(=O)N3CCc4ccccc43)o2)cc(OC)c1OC	13	6	103	-6	6	8
CCC(Sc1nc2cc(OC)c(OC)cc2c2nc(C)nn12)C(=O)NCc1ccco1 (stereo unspecified)	·	·	132	·	47	50*[fluorescence artefact?]
COc1ccccc1N1CCN(C(=O)c2cc3c(s2)CCC3)CC1	6	-6	61	6	43	64*
CC(C)(C)Cc1nnc(NS(C)(=O)=O)s1	-19	-5	90	5	-4	-8
CC(Oc1ccc(Cl)cc1Cl)c1nc(-c2ccc(NC(=O)c3cccnc3)cc2)no1 (stereo unspecified)	24	-5	122	5	-9	-7
CN1CCc2c(sc(/N=C/c3cccs3)c2C(N)=O)C1	-4	-3	70	3	74*[fluorescence artefact?]	24
CN(C(=O)c1ccc(C(=O)N(C)C2CCCCC2)cc1)C1CCCCC1	18	-5	126	6	-4	-10
c1ccc(-c2cc(-c3nn4c(-c5ccco5)nnc4s3)c3ccccc3n2)cc1	-27	3	180	-3	54*[fluorescence artefact?]	70*[fluorescence artefact?]
CCOC(=O)c1c(C)sc(Sc2ccc(Cl)cc2[N+](=O)[O-])c1OC	-124	-16	85	16	2	-6
N#C/C(=C(/O)CN1C(=O)c2ccccc2C1=O)c1nc2ccccc2[nH]1	80*	3	103	-3	-5	-4
Cc1ccc(Cl)cc1NC1=C/C(=N\S(=O)(=O)c2cccs2)c2ccccc2C1=O	3	41*	·	-41	·	·
CC(=O)CCc1ccc(OC(=O)c2cccnc2)cc1	18	-12	·	12	·	·
Cc1ccc2ccc(C(Nc3ccccn3)c3ccccc3)c(O)c2n1 (stereo unspecified)	-9	20	50	-20	36	49
CCc1ccc2nc(SCC(=O)N3CC(=O)Nc4ccccc43)c(C#N)cc2c1	33	-23	360*	23	-13	5
Cn1c(-c2ccc(N)cc2)nc2ccccc21	-2	7	650*[fluorescence artefact?]	-7	-7	3
Cc1cccc2cc(C(c3nnnn3C(C)(C)C)N(Cc3ccco3)CC3CCCO3)c(=O)[nH]c12 (stereo unspecified)	·	·	54	·	66*[fluorescence artefact?]	57*
Cc1cccc(-n2nnc(C(=O)Nc3ccc(F)cc3)c2N)c1	-32	2	70	-2	37	63*[fluorescence artefact?]
COC(=O)Cn1c(CN2CCOCC2)nc2c1c(=O)[nH]c(=O)n2C	·	·	116	·	13	-9
Cc1cccn2c(=O)c3cc(C(=O)NCc4ccco4)c(=N)n(CCc4ccccc4)c3nc12	·	·	55	·	59*	93*[fluorescence artefact?]
O=C(O)c1sccc1SCc1ccc(Cl)cc1Cl	-32	-1	·	1	·	·
CC(C)(C)c1ccc(C(=O)Oc2ccc3c(c2)OCC3=O)cc1	-4	3	101	-4	-3	9
